Screening results: PubChem, National Center for Advancing Translational Sciences (NCATS)
TDP43 rescue – qHTS of TDP-43 Inhibitors | TDP-43 expressing yeast growth rescue, BacTiter-Glo, 24 h | Potency, µM (highest dose often 46.1 µM), without a hit: at the top dose growth rescue (activation), actives largely listed as activators | 1.8% of 410,000 active | AID 652104, 2013; further: % of control where 0% means no effect; nearly all actives have a fitted effect of over 50% in size
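Yeast cells expressing TDP-43 under galactose induction are exposed to compounds for 24 hr at 30 deg C. BacTiter-Glo luminescence measures growth, so protective compounds score as activators.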
Abeta rescue – qHTS for compounds that reverse cellular toxicity of Amyloid beta (A-beta) peptide in yeast: Primary Screen; AID 1347071, 2019; yeast expressing A-beta42, growth rescue, OD600, 48 h; response scale: 0% DMSO, 100% iron-clioquinol control; 0.063% of 410,000 active; Potency, µM (top dose mostly 46.1 µM), most hits filed as activators; further: nearly all actives have a fitted effect of over 55% in size
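Growth rescue measured by 600 nm absorbance after 48 h yeast culture at 30 C with compound. Values normalized between DMSO and an equimolar ferric chloride plus clioquinol control.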
Mito fusion yeast – qHTS Assay for Small Molecule Inhibitors of Mitochondrial Division or Activators of Mitochondrial Fusion; S. cerevisiae fusion-defective mutant growth rescue, CellTiterGlo 48 h; Potency, µM (titrated, usually from 46.1 µM), without a hit: at the top dose growth rescue (activation), hits mostly activators; 0.23% of 320,000 active; AID 485298, 2010; further: % of control where 0% means no effect; nearly all actives have a fitted effect of over 45% in size
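Compounds are tested for their ability to restore growth of mitochondrial fusion-defective yeast strains at non-permissive 37C in YPEG medium over 48 hours. Viability is quantified by luciferase luminescence.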
aSyn yeast inh – qHTS of alpha-syn Inhibitors | Yeast expressing alpha-synuclein, growth rescue, BacTiter-Glo, 24 h | Potency, µM (titrated, usually from 46.1 µM), without a hit: at the highest dose growth rescue (activation), hits mostly activators | 0.14% of 370,000 active | AID 652106, 2013; further: % of control where 0% means no effect; nearly all actives have a fitted effect of over 65% in size
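Readout is rescue of growth in alpha-synuclein-expressing yeast, so inhibitors of toxicity appear as activators. Growth after 24 hr at 30 deg C in galactose medium is quantified by luminescence.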
FUS suppressor – qHTS for Suppressors of FUS Proteinopathy: Primary screen using FUS-linked yeast assay. 0.24% of 390,000 active. AID 1347120, 2019. Potency, µM (doses to about 76.6 µM), actives largely listed as activators. S. cerevisiae FUS-expressing, growth rescue, OD600, 24 h;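 further: plate controls were DMSO vehicle for no effect and reference control for full effect; nearly all actives have a fitted effect of over 55% in size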
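Read-out: OD at 600 nm after 24hr at 30C, reporting rescue of FUS-induced yeast toxicity. Cells at OD 0.005 in galactose (2%) minimal medium; compounds tested in a dilution series; CP55940 titration from 92uM final as control.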
An asterisk follows results filed as active; i = inactive; ? = inconclusive; · = not tested or not shown; ! = not confirmed by another sample; [ ] = dose if it differs, or a comment. Rows were chosen to be rich in hits. Some 2.2% of all compounds tested hit in one or more screens of this group. The call rests on the fitted dose curve; in most records, active means well fitted curve in the direction sought with a large enough effect; inconclusive means small, poorly fitted or top-dose-only effect, or another doubt; inactive means no such curve, though single readings can be large; an effect the other way counts as inactive or inconclusive. Potency means the concentration at half of the fitted maximal effect.

SMILES	TDP43 rescue	Abeta rescue	Mito fusion yeast	aSyn yeast inh	FUS suppressor
O=C1c2ccccc2NC(c2ccc(Cl)cc2Cl)N1Cc1ccccc1 (configuration not stated)	13%	i	7%	5%	i
Fc1ccc(CNc2cc(-c3ccccc3)nc3nncn23)cc1	18µM*	i	·	·	?
Cc1ccc(S(=O)(=O)N2CCC(C(=O)OCC(=O)N3CCCC(C)C3)CC2)cc1C (configuration not stated)	9%	i	2%	-2%	i
Cc1ccc(-c2ccc(CN3C(CC(C)C)C(=O)N(Cc4cn(CCC5OCCO5)nn4)CCS3(=O)=O)cc2)cc1 (configuration not stated)	35µM*	i	·	18%	?
O=C(c1ccc(Br)o1)N1CCN(c2ccc(F)cc2)CC1	13µM*	i	9%	8%	i
CN1C(=O)/C(=N\OC(=O)c2ccccc2Cl)c2ccccc21	18µM*	i	15%	21%	i
O=C(CN1CCSc2ccccc21)N1CCN(c2ccc(F)cc2)CC1	22%	i	·	4%	i
COCCNC(=O)c1ccc(CSc2nc3ccccc3s2)cc1	?	i	1%	-3%	i
CCN(C(=O)C1CCCN(c2ncnc3c2nc2n3CCCCC2)C1)c1cccc(C)c1 (configuration not stated)	14µM*	i	·	·	i
O=C(O)/C=C/C(=O)Nc1ccc2c(c1)C(=O)c1ccccc1C2=O	?	?	6%	22µM*	i
O=C(NCCc1ccccc1)c1ccc2c(c1)N(Cc1ccc(Cl)cc1)C(=O)c1ccccc1S2(=O)=O	4%	i	·	·	i
Clc1ccc(OCCSc2ncccn2)c2ccccc12	?	i	5%	·	i
CN(C)c1ccc(-c2ccnc3c2CC(C)(C(=O)Nc2cccc(OC(F)(F)F)c2)O3)cc1 (configuration not stated)	0%	i	·	4%	i
COc1ccc2c(c1)OC[C@H]1[C@H]2N2C(=O)c3cc(Cl)ccc3NC(=O)[C@@]2(C)[C@H]1c1ccccc1	4.5µM*	i	-15%	23%	i
O=C(OC1CCOC1=O)c1cc(-c2cccs2)nc2ccccc12 (configuration not stated)	25µM*	i	21%	0%	i
Cc1cccc(C)c1NC(=S)NCCSc1ccc(Cl)cc1	22µM*	i	5%	6%	i
CCc1cccc(NC(=O)c2c(N3CCCC3=O)c3cc(C)ccc3n2C)c1	13%	i	·	-2%	i
COCCNC(=O)COC(=O)c1cccnc1SC	12%	i	-4%	3%	i
Cc1ccc(C2(C)NC(=O)N(CC(=O)N3CCc4ccccc43)C2=O)cc1 (configuration not stated)	-24%	i	·	-4%	i
CCSc1ncc(Cl)c(C(=O)N(Cc2ccccc2)Cc2ccco2)n1	18%	i	·	·	i
Cc1ccc2c(CC(=O)NNC(=O)c3ccccc3O)coc2c1	0%	i	0%	-4%	35µM*
COc1ccc(C(=O)NCCNc2nc3cc(C)cc(C)c3cc2C#N)c(OC)c1	18%	i	·	0%	i
CCCOc1ccc(C(=O)N2CCCc3ccccc32)cc1	11µM*	i	-1%	·	i
Cn1c(=O)c(-c2ccccc2[N+](=O)[O-])c(Cl)c2ccccc21	16µM*	i	-5%	10%	i
NC(=S)N/N=C/c1ccc(/C=N/NC(N)=S)cc1	?	i	-4%	1%	i
SMILES	TDP43 rescue	Abeta rescue	Mito fusion yeast	aSyn yeast inh	FUS suppressor
COc1ccc(-c2csc(C(C)(O)c3ccc(F)c(F)c3)n2)cc1OC (configuration not stated)	22µM*	i	·	9%	i
Cc1ccc(C)c(N2CCN(C(=O)c3cccc(-n4c(C)nc5cccnc54)c3)CC2)c1	20%	i	·	·	?
Cc1cc(Oc2ccc(-c3ccccc3)cc2)n2ncnc2n1	18µM*	i	-4%	13%	i
Cc1[nH]nc(Nc2ccc(C(C)C)cc2)c1[N+](=O)[O-]	13µM*	i	-4%	-10%	i
O=C1c2ccccc2C(=O)N1CCSc1n[nH]c(=S)s1	20µM*	i	6%	10%	·
O=C(CSc1ccc(-c2ccc(Cl)cc2)nn1)N1CCCc2ccccc21	20µM*	i	?	12%	·
CCc1ccc(NC(=O)Cn2c(=O)c(CNc3ccccc3)cc3cc(OC)c(OC)cc32)cc1	-6%	i	·	·	i
COc1cc(C2Oc3ccccc3C=C2[N+](=O)[O-])cc(OC)c1OC (configuration not stated)	5µM*	i	-13%	?	i
Cn1c(=O)c(Sc2ccccc2)c(O)c2ccccc21	13µM*	i	-8%	-6%	i
OC(Cn1cncn1)c1ccc(Cl)cc1 (configuration not stated)	-19%	i	-4%	13%	i
CC(=O)OC1CCC2(C)C(CCC3C4CC=C(C(C)=O)C4(C)OC(=O)CC32)C1 (configuration not stated)	-85%	i	·	-19%	i
O=C(NCc1ccc(C(F)(F)F)cc1)c1ccc(-c2cccnc2)c2ccoc12	13µM*	i	·	-5%	?
Cc1ccc(S(=O)(=O)C(CNS(=O)(=O)c2ccc(F)c(C(F)(F)F)c2)c2ccco2)cc1 (configuration not stated)	4µM*	i	·	·	i
c1ccc(-c2cnc(-c3ccccn3)nn2)cc1	22µM*	i	·	25%	i
O=C(/C=C/c1c(F)cccc1Cl)N1CCc2ccccc2C1	7.9µM*	i	?	?	i
COC(=O)c1ccc2nc(-c3ccco3)c(Cc3ccc(C)cc3)n2c1	20µM*	i	·	?	i
CCc1ccc2oc(C(=O)N3CCN(c4ccccc4OC)CC3)cc(=O)c2c1	20µM*	i	16%	14%	i
Cc1ccc(C)n1NC(=O)c1ccc(O)cc1	-15%	i	1%	6%	i
O=C(NCc1ccccc1)C1c2ccccc2OCC(=O)N1CCc1c[nH]c2ccccc12 (configuration not stated)	24%	i	·	2%	i
O=C(CCS(=O)(=O)c1ccccc1)N(CCCN1CCOCC1)c1nc2ccc(F)cc2s1	0%	i	-2%	6%	i
CC(=O)Nc1ccc(NC(=O)C2Cc3c(-c4ccc5c(c4)OCO5)ccnc3O2)cc1 (configuration not stated)	7%	i	·	-6%	i
COc1ccc(N2CCC(CNC(=S)Nc3cc(C)cc(C)c3)C2)cc1 (configuration not stated)	?	?	14%	5%	?
Cc1cc(Nc2cc(Cl)ccc2C)n2nc(Cc3ccccc3)nc2n1	35µM*	i	·	·	i
O=C(c1ccc2c(c1)OCO2)N1CCN(S(=O)(=O)c2ccccc2)CC1	22%	i	2%	0%	·
